Reference: the supplement of paper PMC13380429

System: Vero E6 infected with SARS-CoV-2
Test: inhibition of SARS-CoV-2 cytopathic effect; higher = more antiviral protection, active = above 15
Conditions: 48 h

Measured: inhibition of SARS-CoV-2 cytopathic effect

CCCn1c(=O)c2[nH]c(-c3cnn(Cc4cccc(C(F)(F)F)c4)c3)nc2n(CC)c1=O
inactive: 1 nM 1.43% | 8.33 nM 1.19% | 100 nM 2.16% | 833.33 nM -0.96% | 10000 nM 0.11%

Cc1c(C(=O)N2CCOc3ccc(-c4ccc(N)nc4)cc3C2)ccc(S(C)(=O)=O)c1F
inactive: 1 nM -2.79% | 8.33 nM 1.25% | 100 nM -0.37% | 833.33 nM 0.13% | 10000 nM 1.3%

Cc1cccc(-c2n[nH]cc2-c2ccc(F)c(-c3cnn(CCO)c3)c2)n1
inactive: 1 nM 3.99% | 8.33 nM 1.16% | 100 nM -2.29% | 833.33 nM -0.9% | 10000 nM -3.66%

COc1cc(N2CCC(N3CCN(C)CC3)CC2)ccc1Nc1ncc(Cl)c(Nc2ccccc2P(C)(C)=O)n1 [brigatinib]
inactive: 1 nM 0.45% | 8.33 nM -1.85% | 100 nM -2.21% | 833.33 nM -0.42% | 10000 nM -5.17%

C=C1/C(=C\C=C2/CCC[C@]3(C)[C@@H]([C@H](C)CC[C@@H](O)C(C)C)CC[C@@H]23)C[C@@H](O)C[C@@H]1O [tacalcitol]
inactive: 1 nM -1.15% | 8.33 nM -0.65% | 100 nM 1.63% | 833.33 nM 1.18% | 10000 nM 1.31%

O=C(CCc1ccc(O)cc1)c1c(O)cc(O)cc1O[C@@H]1O[C@H](CO)[C@@H](O)[C@H](O)[C@H]1O [phlorizin]
inactive: 1 nM -2.08% | 8.33 nM 0% | 100 nM -10.3% | 833.33 nM 0.18% | 10000 nM 1.43%

O=C(O)c1ccccc1O [salicylic-acid]
inactive: 1 nM 1.59% | 8.33 nM -5.54% | 100 nM -2.37% | 833.33 nM 0.26% | 10000 nM 1.57%

CC(=O)Nc1ccc(NC(=S)NC(=O)c2ccc(C(C)(C)C)cc2)cc1 [tenovin-1]
inactive: 1 nM -0.23% | 8.33 nM 0.85% | 100 nM 1.6% | 833.33 nM -7.1% | 10000 nM -8.92%

N=C(N)Nc1ccc(Cl)cc1 [4-chlorophenylguanidine]
inactive: 1 nM 0.9% | 8.33 nM 1.22% | 100 nM 0.63% | 833.33 nM -0.99% | 10000 nM 0.95%

COCC[n+]1c2c(n(Cc3cnccn3)c1C)C(=O)c1ccccc1C2=O
inactive: 1 nM 0.33% | 8.33 nM 4.83% | 100 nM 2.74% | 833.33 nM -2.2% | 10000 nM -9.2%

O=C1OC2(c3ccc(O)cc3Oc3cc(O)ccc32)c2ccccc21 [fluorescein]
inactive: 1 nM -8.63% | 8.33 nM -9.87% | 100 nM -11.5% | 833.33 nM -5.06% | 10000 nM -7.22%

CC(=O)N[C@@H](CS)C(=O)O [acetylcysteine]
inactive: 1 nM 1.87% | 8.33 nM 1.77% | 100 nM 3.98% | 833.33 nM 1.93% | 10000 nM 3.74%

Cn1c(=O)c(F)c(Nc2ccc(I)cc2F)c2c(=O)n(C[C@@H](O)CO)cnc21
inactive: 1 nM -3.03% | 8.33 nM -6.23% | 100 nM -11% | 833.33 nM -11.6% | 10000 nM -12.3%

OCc1cncc(F)c1 [5-fluoro-3-pyridyl-methanol]
inactive: 1 nM -1.88% | 8.33 nM 0.14% | 100 nM -10.8% | 833.33 nM -0.19% | 10000 nM -2.94%

Cc1ccsc1/C=C/C1=NCCCN1C [morantel]
inactive: 1 nM -0.99% | 8.33 nM -3.26% | 100 nM -2.09% | 833.33 nM -5.69% | 10000 nM -0.33%

CC(=O)NCCC(=O)N[C@@H](Cc1c[nH]cn1)C(=O)O [N-acetylcarnosine]
inactive: 1 nM 1.19% | 8.33 nM 1.23% | 100 nM -0.15% | 833.33 nM -2.97% | 10000 nM 4.18%

Cc1ccc(-c2ccc(C)cn2)nc1 [abametapir]
inactive: 1 nM -4.6% | 8.33 nM 1.76% | 100 nM -1.42% | 833.33 nM -3.2% | 10000 nM -1.76%

CN(C)/C=N/c1c(I)cc(I)c(CCC(=O)O)c1I [iopodic-acid]
inactive: 1 nM -3.57% | 8.33 nM 0.15% | 100 nM -0.76% | 833.33 nM 0.26% | 10000 nM -2.24%

CCCCOc1ccc(CC(=O)NO)cc1 [bufexamac]
inactive: 1 nM 0.27% | 8.33 nM -0.68% | 100 nM 0.49% | 833.33 nM 0% | 10000 nM 0.42%

O=C(CCc1ccncc1)NNC(=O)N1Cc2ccccc2Oc2ccc(Cl)cc21
inactive: 1 nM 1.3% | 8.33 nM 1.11% | 100 nM 1.69% | 833.33 nM -0.24% | 10000 nM 5.24%

O=C(/C=C/c1cccnc1)NCCCCC1CCN(C(=O)c2ccccc2)CC1
inactive: 1 nM 3.22% | 8.33 nM -5.64% | 100 nM -20.3% | 833.33 nM -24.1% | 10000 nM -24.5%

C[N+]1(C)CCC(OC(=O)C(O)(c2ccccc2)C2CCCC2)C1 (stereo not given) [glycopyrrolate]
inactive: 1 nM -3.43% | 8.33 nM -1.27% | 100 nM -0.55% | 833.33 nM -0.2% | 10000 nM -1.06%

COC(=O)C1=C(C)NC(C)=C([N+](=O)[O-])[C@@H]1c1ccccc1C(F)(F)F (racemic)
inactive: 1 nM 2% | 8.33 nM -0.15% | 100 nM -1.34% | 833.33 nM 2.63% | 10000 nM 4.88%

CCCCN1CCC(CNC(=O)c2c3n(c4ccccc24)CCCO3)CC1 [piboserod]
inactive: 1 nM -0.67% | 8.33 nM 1.75% | 100 nM 0.6% | 833.33 nM -0.97% | 10000 nM 1.25%

CC1=C(CC(=O)O)c2cc(F)ccc2/C1=C\c1ccc([S+](C)[O-])cc1 (stereo not given) [sulindac]
inactive: 1 nM -0.99% | 8.33 nM -2.82% | 100 nM -1.46% | 833.33 nM -0.62% | 10000 nM -2.36%

O=S1(=O)N[C@H]2CCCN2c2ccccc21
inactive: 1 nM -9.82% | 8.33 nM -6.86% | 100 nM -6.43% | 833.33 nM -8.3% | 10000 nM -12.2%

C[C@H](CCC(=O)O)[C@H]1CC[C@H]2[C@@H]3CC[C@@H]4C[C@H](O)CC[C@]4(C)[C@H]3CC[C@]12C [lithocholic-acid]
inactive: 1 nM -0.57% | 8.33 nM 0.93% | 100 nM -0.13% | 833.33 nM 0.9% | 10000 nM -0.77%

CC(C)[C@@H]1C(=O)N(S(C)(=O)=O)[C@@H]2CCN(C(=O)/C=C/CN3CCCCC3)[C@H]21
inactive: 1 nM -0.03% | 8.33 nM -1.45% | 100 nM 1.05% | 833.33 nM -0.28% | 10000 nM 0.66%

CSCC[C@H](NC(=O)[C@H](CC(C)C)NC(=O)CNC(=O)[C@H](Cc1ccccc1)NC(=O)[C@H](Cc1ccccc1)NC(=O)[C@H](CCC(N)=O)NC(=O)[C@H](CCC(N)=O)NC(=O)[C@@H]1CCCN1C(=O)[C@H](CCCCN)NC(=O)[C@@H]1CCCN1C(=O)[C@@H](N)CCCN=C(N)N)C(N)=O [substance-P]
inactive: 1 nM -5.5% | 8.33 nM -11.3% | 100 nM -9.37% | 833.33 nM -10.4% | 10000 nM -5.64%

FC(F)(F)c1ccc(/C=C/c2nc(COc3ccc(CCCCn4ccnn4)cc3)co2)cc1 [mubritinib]
inactive: 1 nM 2.13% | 8.33 nM 1.62% | 100 nM 2.58% | 833.33 nM 3.2% | 10000 nM 1.47%

C[N+](C)(C)CCOC(N)=O [carbachol]
inactive: 1 nM 1.16% | 8.33 nM 1.84% | 100 nM -1.48% | 833.33 nM 2.68% | 10000 nM 4.16%

OC[C@H]1O[C@@H](OCCc2ccc(O)cc2)[C@H](O)[C@@H](O)[C@@H]1O [salidroside]
inactive: 1 nM -0.77% | 8.33 nM 0.23% | 100 nM -0.6% | 833.33 nM 0.45% | 10000 nM -0.54%

CCOC(=O)C1=CCCC[C@H]1S(=O)(=O)Nc1ccc(F)cc1Cl [resatorvid]
inactive: 1 nM 1.61% | 8.33 nM 1.54% | 100 nM 3.21% | 833.33 nM 0.29% | 10000 nM -0.49%

O=C(CSc1nc2c(c(=O)n1-c1ccccc1)SCC2)Nc1ccc(-c2ccccc2)cn1
inactive: 1 nM 2.66% | 8.33 nM -2.46% | 100 nM 3.88% | 833.33 nM 1.2% | 10000 nM -2.73%

Cc1c(CN2CCN(C(=O)[C@H](C)O)CC2)sc2c(N3CCOCC3)nc(-c3cnc(N)nc3)nc12
inactive: 1 nM -0.71% | 8.33 nM 0.05% | 100 nM 0.57% | 833.33 nM -5.06% | 10000 nM -12.7%

NCC(=O)N1C[C@H](NC(=O)c2ccccc2)C[C@H]1C(=O)O [danegaptide]
inactive: 1 nM -2% | 8.33 nM -0.68% | 100 nM 1.14% | 833.33 nM -0.88% | 10000 nM 3.55%

COc1ccc(CCNCc2ccc(OCc3ccc(Cl)nc3)c(OC)c2)cc1OC
inactive: 1 nM -1.43% | 8.33 nM 0.63% | 100 nM -0.05% | 833.33 nM -1.6% | 10000 nM -2.68%

CN(C)CCN(C)CCc1ccc(Cl)c(Cl)c1
inactive: 1 nM -3% | 8.33 nM -0.98% | 100 nM 1.41% | 833.33 nM -3.83% | 10000 nM -3.28%

CCn1nc(C(=O)O)c(=O)c2cc3c(cc21)OCO3 [cinoxacin]
inactive: 1 nM 0.52% | 8.33 nM -0.24% | 100 nM 0.19% | 833.33 nM 0.12% | 10000 nM -1.09%

CC(C)N(CCC(=O)c1ccc2ccccc2c1)Cc1ccccc1
inactive: 1 nM 0.32% | 8.33 nM -1.41% | 100 nM 1.13% | 833.33 nM 3.16% | 10000 nM 3.92%
